A selection: hits, their analogues and other compounds. The true share with any hit is near 2.4%.
D2 ag-1: D2 dopamine receptor (human) agonism | P14416 | HEK293 T-REx D2 cells, calcium flux agonist mode | activation, % at 2 µM | 0.53% of 340,000 active | AID 485358;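 active means activation over 3 SD above normal in the single-dose calcium agonist read, cut at about 30% in these data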; further: 0% is about no effect
Target sequence (P14416 whole entry, looked up): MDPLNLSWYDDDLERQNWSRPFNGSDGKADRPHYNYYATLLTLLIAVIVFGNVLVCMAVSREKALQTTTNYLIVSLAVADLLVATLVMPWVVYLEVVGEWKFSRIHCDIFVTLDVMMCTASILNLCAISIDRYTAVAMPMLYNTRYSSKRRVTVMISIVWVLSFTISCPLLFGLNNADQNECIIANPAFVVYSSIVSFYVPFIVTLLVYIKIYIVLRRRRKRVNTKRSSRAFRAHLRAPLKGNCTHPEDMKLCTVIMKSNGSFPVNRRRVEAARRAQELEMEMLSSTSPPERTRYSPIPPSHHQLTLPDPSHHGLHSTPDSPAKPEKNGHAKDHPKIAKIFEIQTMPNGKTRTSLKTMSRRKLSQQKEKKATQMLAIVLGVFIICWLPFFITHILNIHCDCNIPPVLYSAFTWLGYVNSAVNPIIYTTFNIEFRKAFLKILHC
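Tetracycline-induced HEK293 T-REx cells with force-coupled D2 receptor, plated overnight at 30 C, loaded with no-wash calcium dye. After a 10 s baseline, compound was pin-added and calcium flux read kinetically for 180 s; calcium rises flagged agonists.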
D2 ag-2: human D2 receptor agonism in beta-arrestin assay | P14416 | DiscoveRx PathHunter D2 beta-arrestin, luminescence, 90 min; 100% = 57 uM dopamine signal | activation, % (no concentration beside the values) | 0.084% of 360,000 active | AID 624465; in the data active means activation above about 40%; inconclusive means between about 15% and that limit
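DiscoveRx PathHunter D2 beta-arrestin cells (2,100/well) attached overnight, then compound-stimulated 90 min at 37 C in HBSS/10 mM HEPES/0.1% Tween-20 buffer; beta-galactosidase complementation read by luminescence after 1 h at ambient temperature. Dopamine 57 uM final (EC100) as control.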
D2 antag: antagonists of human D2 dopamine receptor; HEK293 TREx D2 cells, calcium flux, dopamine EC80; inhibition, % at 10 µM; 2% of 340,000 active; AID 485344; in the data active means inhibition above about 30%; inactive means below that, where a call was filed; further: 0% is about no effect
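Inhibition of EC80 dopamine-driven calcium flux, recorded kinetically, defines activity here; cells are a tetracycline-induced HEK293 T-REx line expressing force-coupled D2.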
D2 PAM-1: D2 dopamine receptor (human) potentiation. P14416. HEK293 T-REx D2, calcium flux, EC20 dopamine potentiation. potentiation, % at 10 µM. 0.34% of 340,000 active;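 active means potentiation over 3 SD above the plate norm, cut at about 30% in these data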; further: 0% is about no effect
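Potentiation of an EC20 dopamine calcium response measured kinetically over 180 s, after a preceding 180 s compound-only read flagging agonists. Cells: inducible Hek293 Trex D2 line, 4000/well, cultured overnight at 30 C before dye loading.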
D2 PAM-2: potentiates the human D2 dopamine receptor allosterically; 0.23% of 360,000 active; DiscoveRx D2 beta-arrestin cells, luminescence, 90 min; 100% = 57 uM dopamine signal; P14416; AID 624464; potentiation, % (no concentration beside the values); in the data active means potentiation above about 50%; inconclusive means mostly about 30% to 49%
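PathHunter D2 cells, attached overnight at 37 deg C, received compound in DMSO plus dopamine at EC20 (50 nM final) for 90 min at 37 deg C. Beta-arrestin recruitment was read as luminescence after 1 h with detection reagent at ambient temperature.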
* hit, by the source's call; u = inconclusive; x = no result given.

SMILES	D2 ag-1	D2 ag-2	D2 antag	D2 PAM-1	D2 PAM-2
CC1CN(CCOc2ccc(F)cc2)CC(C)O1 (configuration not stated)	-1	-2	-6	5	-4
COc1cccc(-c2c(C(=O)N/N=C(\C)c3ccco3)nnn2-c2nonc2N)c1	9	-2	9	9	-10
COc1ccc(COC(=O)NC2CCN(S(=O)(=O)c3ccc(OC)cc3)CC2)cc1	-1	0	-8	11	-4
C=CCOc1ccccc1CN1CCC(C(=O)Nc2cccc(-c3ccn[nH]3)c2)CC1	1	0	92*	-4	-33
COc1ccc(CCNC(=O)CSc2nc3ccccc3nc2Cc2ccc(C)cc2)cc1OC	1	x	x	8	x
OCCN(Cc1nc(-c2ccc3c(c2)OCO3)no1)Cc1cccs1	1	-5	39*	-15	-12
COc1ccc(-n2c(=O)c3ccc(C(=O)NCc4ccc(C)cc4)cc3n(CC(=O)Nc3cccc(F)c3)c2=O)cc1	1	x	x	10	x
Cc1cc2n(n1)C(c1ccccc1)CC(c1ccc(Br)cc1)=N2 (configuration not stated)	8	6	52*	-2	10
CC(=O)c1ccc2c(c1)N(CCCN1CCC(CCO)CC1)c1ccccc1S2	-1	-9	74*	-15	-39
O=C(/C=C/c1ccc2c(c1)OCO2)NCCSCc1ccc(Cl)cc1	0	-3	5	-4	13
Cc1ccc(CN2CCC[C@]3(N[C@H](c4ccc(C(F)(F)F)cc4)[C@@H]4C(=O)N(Cc5ccccc5)C(=O)[C@@H]43)C2=O)cc1	x	-10	x	x	0
CCOC(=O)c1cc(S(=O)(=O)N2CCN(c3ccc(C)cc3C)CC2)[nH]n1	1	x	x	-3	x
CC1(C(=O)NCCC(F)(F)F)Cc2c(-c3cccc(C(N)=O)c3)ccnc2O1 (configuration not stated)	x	9	x	x	-16
Cc1nc(Nc2cccc(O)c2)c2oc3ccccc3c2n1	1	3	33*	1	-15
COc1ccc(OCC(=O)Nc2c(C(=O)N(CCN(C)C)Cc3ccco3)oc3ccccc23)cc1	1	-4	-3	31*	-30
Cc1ccc2c(c1)C(c1ccc(F)cc1)N(C(=O)c1ccc(S(=O)(=O)N3CCCCC3)cc1)CC(=O)N2 (configuration not stated)	1	x	x	21	x
O=C(CNc1ccccc1)N/N=C/c1ccc2c(c1)OCO2	0	0	37*	-8	-10
COc1ccccc1/C=C/CN1CCC(n2nccc2NC(=O)CCc2ccccc2)CC1	0	-6	35*	0	-13
Cc1ccc(S(=O)(=O)N2CCC(C(=O)N3CC(C)OC(C)C3)CC2)cc1 (configuration not stated)	-1	-4	50*	2	-12
N#Cc1ccc(Nc2ccccc2)c(N)c1	1	-4	31*	-14	-10
COc1ccc(CCNC(=O)C2C3CCC(C3)C2C(=O)O)cc1OC (configuration not stated)	0	7	-4	4	-3
Cc1ccc(NC(=O)CSc2nc3nccnc3c(=O)n2CCc2c[nH]c3ccccc23)c(C)c1	0	x	x	2	x
CCCc1[nH]nc2c1C1(CCN(C(=O)OCc3ccccc3)CC1)C(C#N)=C(N)O2	1	2	8	4	12
CCCCN1C(=O)C(O)(CC(=O)c2ccccc2OC)c2ccccc21 (configuration not stated)	0	-3	33*	-11	-3
CC(C)c1nc(SCC(=O)Nc2ccc(N(C)C)cc2)c2ccccc2n1	-1	-19	34*	1	-5
SMILES	D2 ag-1	D2 ag-2	D2 antag	D2 PAM-1	D2 PAM-2
COc1cc(OC)cc(C(=O)N2CCC(N3CCCCCC3)CC2)c1	-1	-1	3	38*	-8
O=C1Nc2ccccc2/C1=C/c1ccccc1Cl	-1	-2	4	-1	-11
Cn1c(CCN2CCCCC2)nc2cc(NS(=O)(=O)c3ccc(F)cc3)ccc21	1	-4	32*	-18	-46
Nc1nc2ccc(C(=O)N3CCCCC3)cc2s1	0	1	51*	0	-2
COc1ccccc1C1CCN(Cc2ccc(Cl)c(Cl)c2)CC1	-1	-3	84*	-29	-16
Cc1ccc(CNC(=O)c2nn(C)c(C)c2[N+](=O)[O-])cc1	0	-5	17	-8	-13
O=C(ONC(=O)C1C2C=CC(C2)C1C(=O)NOC(=O)c1ccccc1)c1ccccc1 (configuration not stated)	x	5	x	x	u
CCOc1cc(CNC(=O)c2ccc3c(c2)N(C)C(=O)C2CCCCN32)ccc1OC (configuration not stated)	0	x	x	12	x

Bioassay records as filed in PubChem BioAssay.
